Source: PubChem BioAssay
NR3A LBD binder: NR3A (human) ligand-binding domain modulation; NR3A LBD differential scanning fluorimetry, Tm shift; 0% = protein alone, 100% = glycine-bound protein; Tm shift relative to glycine control, % at 25 µM; 340,000 compounds, 2.5% hits;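 active = melting temperature shift of at least 10% of the positive control shift, at one fixed dose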
NadD inh: NadD (S. aureus) enzyme inhibition; inhibition, % at 20 µM; 360,000 compounds, 0.78% hits; AID 602399; purified NadD enzyme, colorimetric absorbance read-out; in the data active = inhibition above about 26%
rCAG RNA binder: r(CAG) repeat RNA binding; TO-PRO-1 dye displacement fluorescence; inhibition, % at 3 µM; 370,000 compounds, 1.3% hits; AID 651821;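 active = inhibition above the plate cutoff, the mean of all test compounds on that plate plus 3 SD, cut at about 35% in these data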;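 note: 0% = DMSO alone and 100% = 100 µM mitoxantrone as full dye displacement; higher means more dye released from RNA so lower well fluorescence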
FAS-TE inh: FAS thioesterase (human) inhibition | P49327 | recombinant FAS-TE, OMFH fluorogenic substrate, fluorescence endpoint | inhibition, % at 15 µM | 360,000 compounds, 0.67% hits;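 active = compounds whose normalised, plate-corrected inhibition of enzyme fluorescence in the single-dose primary screen is 50% or more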;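 note: 0% = DMSO with enzyme and 100% = substrate without enzyme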
Target sequence (P49327 whole entry, looked up): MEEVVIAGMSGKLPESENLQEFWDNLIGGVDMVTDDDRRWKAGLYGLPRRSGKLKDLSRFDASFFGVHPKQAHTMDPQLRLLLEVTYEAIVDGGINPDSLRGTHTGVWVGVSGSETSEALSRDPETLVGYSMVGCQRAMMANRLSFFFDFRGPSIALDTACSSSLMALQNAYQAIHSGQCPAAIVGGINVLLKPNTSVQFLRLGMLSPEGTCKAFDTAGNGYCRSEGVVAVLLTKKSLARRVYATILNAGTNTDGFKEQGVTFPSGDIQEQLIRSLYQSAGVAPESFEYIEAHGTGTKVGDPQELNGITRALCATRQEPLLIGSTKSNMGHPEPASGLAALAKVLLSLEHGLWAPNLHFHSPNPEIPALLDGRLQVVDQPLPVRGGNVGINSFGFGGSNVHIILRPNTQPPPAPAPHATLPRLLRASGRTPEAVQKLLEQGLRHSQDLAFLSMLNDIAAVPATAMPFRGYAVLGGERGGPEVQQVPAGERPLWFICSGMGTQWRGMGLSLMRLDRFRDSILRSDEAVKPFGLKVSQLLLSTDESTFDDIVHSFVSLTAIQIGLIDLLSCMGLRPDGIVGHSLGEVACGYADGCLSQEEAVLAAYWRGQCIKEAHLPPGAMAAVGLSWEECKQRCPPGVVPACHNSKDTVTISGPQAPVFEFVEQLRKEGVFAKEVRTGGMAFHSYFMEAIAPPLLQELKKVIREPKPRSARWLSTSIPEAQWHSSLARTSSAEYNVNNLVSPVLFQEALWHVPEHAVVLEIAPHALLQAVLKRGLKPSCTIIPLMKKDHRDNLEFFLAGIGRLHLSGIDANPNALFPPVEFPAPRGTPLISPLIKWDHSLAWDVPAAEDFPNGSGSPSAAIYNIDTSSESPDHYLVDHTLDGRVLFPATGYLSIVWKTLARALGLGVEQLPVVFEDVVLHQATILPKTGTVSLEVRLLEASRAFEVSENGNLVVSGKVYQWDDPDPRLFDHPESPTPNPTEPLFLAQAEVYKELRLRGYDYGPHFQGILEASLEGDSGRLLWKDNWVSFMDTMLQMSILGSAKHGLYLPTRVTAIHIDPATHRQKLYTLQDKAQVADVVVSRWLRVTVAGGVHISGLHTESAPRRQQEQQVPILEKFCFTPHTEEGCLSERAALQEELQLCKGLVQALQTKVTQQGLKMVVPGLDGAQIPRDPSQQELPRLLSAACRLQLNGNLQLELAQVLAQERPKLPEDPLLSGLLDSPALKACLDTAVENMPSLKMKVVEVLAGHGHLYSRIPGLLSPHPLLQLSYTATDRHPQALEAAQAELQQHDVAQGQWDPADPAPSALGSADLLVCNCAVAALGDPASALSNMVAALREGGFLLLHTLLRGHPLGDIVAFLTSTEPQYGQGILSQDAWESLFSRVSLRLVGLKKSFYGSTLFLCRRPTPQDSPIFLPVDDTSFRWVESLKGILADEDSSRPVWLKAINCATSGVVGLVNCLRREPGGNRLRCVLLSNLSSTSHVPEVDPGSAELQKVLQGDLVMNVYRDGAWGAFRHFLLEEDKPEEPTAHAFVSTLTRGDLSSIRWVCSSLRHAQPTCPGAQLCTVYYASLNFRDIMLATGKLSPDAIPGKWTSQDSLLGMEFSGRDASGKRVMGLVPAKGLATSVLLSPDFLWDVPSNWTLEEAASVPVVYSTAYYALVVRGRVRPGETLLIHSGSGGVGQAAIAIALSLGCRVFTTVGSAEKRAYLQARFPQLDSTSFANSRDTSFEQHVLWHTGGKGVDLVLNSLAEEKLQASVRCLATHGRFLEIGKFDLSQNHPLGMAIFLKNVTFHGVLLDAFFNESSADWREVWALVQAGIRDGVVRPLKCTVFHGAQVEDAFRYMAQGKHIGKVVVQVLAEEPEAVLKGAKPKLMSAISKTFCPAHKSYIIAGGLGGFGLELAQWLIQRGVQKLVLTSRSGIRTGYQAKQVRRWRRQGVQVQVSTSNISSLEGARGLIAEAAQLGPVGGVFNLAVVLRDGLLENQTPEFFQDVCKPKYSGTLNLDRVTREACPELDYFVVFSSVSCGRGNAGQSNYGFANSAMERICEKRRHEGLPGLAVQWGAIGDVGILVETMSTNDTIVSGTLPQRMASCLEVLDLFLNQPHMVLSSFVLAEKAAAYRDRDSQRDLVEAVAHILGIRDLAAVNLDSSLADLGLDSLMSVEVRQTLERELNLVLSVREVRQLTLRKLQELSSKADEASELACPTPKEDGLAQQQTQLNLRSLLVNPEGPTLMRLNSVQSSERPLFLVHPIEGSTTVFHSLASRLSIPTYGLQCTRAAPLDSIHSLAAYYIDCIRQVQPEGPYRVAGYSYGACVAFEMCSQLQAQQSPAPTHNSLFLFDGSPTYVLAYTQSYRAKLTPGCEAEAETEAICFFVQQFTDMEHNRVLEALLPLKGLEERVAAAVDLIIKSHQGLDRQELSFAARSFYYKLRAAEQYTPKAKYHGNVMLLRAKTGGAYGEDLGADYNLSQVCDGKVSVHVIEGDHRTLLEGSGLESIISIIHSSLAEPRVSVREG
FAS-TE conf: confirmation of human fatty acid synthase thioesterase inhibitors; inhibition, % at 15 µM; 2,300 compounds, 45% hits; recombinant FAS-TE, OMFH fluorogenic substrate, fluorescence; AID 624325; shares compounds with FAS-TE inh;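 active = compounds inhibiting the enzyme by at least 50% at 15 µM in any one of the replicates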;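 note: 0% = enzyme with DMSO only and 100% = wells lacking enzyme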
Starred values were filed as active, the others as inactive; · = no result given. An excerpt weighted towards active compounds, which were near 4.3% of everything screened.

SMILES	NR3A LBD binder	NadD inh	rCAG RNA binder	FAS-TE inh	FAS-TE conf
CCc1ccc(NC(=O)C(C)OC(=O)c2cccc(S(=O)(=O)N3CCc4ccccc4C3)c2)cc1 (stereo unspecified)	-22	2	12	52*	20
COc1ccc([C@H]2CC(=O)C=C(c3ccc(Cl)c(C(F)(F)F)c3)C2)cc1	-19	-9	-2	54*	-1
O=C(NCc1ccc(C(F)(F)F)cc1)C1CC(c2c(Cl)cccc2Cl)=NO1 (stereo unspecified)	-15	-10	-7	55*	55*
O=C(CCc1nc(-c2ccccc2F)no1)NCCc1cccc(F)c1	·	·	1	·	·
O=C(CNC(c1ccccc1)c1ccccc1)Nc1ccccc1F	1	-7	-1	6	·
O=C1OC(c2ccccc2)=NC12CC2c1ccc(Cl)cc1 (stereo unspecified)	3	1	3	90*	97*
CCOC1=C2CN(S(=O)(=O)c3ccc(C)cc3)[C@@H](c3cccc4ccccc34)C[C@H]2[C@H]2C(=O)N(c3ccccc3)C(=O)[C@H]2C1	·	11	5	88*	6
COc1cc(OC)c(C2=NOC(C(=O)N3CCc4ccccc4C3)C2)cc1Cl (stereo unspecified)	-6	-9	1	80*	60*
O=C(CNC(=O)c1cccc(F)c1)N/N=C/c1cc(Br)ccc1OC(=O)/C=C/c1ccco1	-7	19	4	46	·
O=C(O)c1cc(NN=Nc2ccc(Br)cc2)cc([N+](=O)[O-])c1	5	-1	17	69*	75*
COc1cc(C#Cc2c(-c3cncn3C)n(C)c3ccc(-c4ccc(CN5CCOCC5)cc4)cc23)cc(OC)c1	-5	20	9	18	·
O=C(CN1C(=O)S/C(=C\C=C\c2ccccc2)C1=O)N1CCOCC1	1	-12	3	-3	·
COc1ccc(CN2C(=O)N3Cc4ccccc4C3CS2(=O)=O)cc1 (stereo unspecified)	·	·	4	·	·
O=C(Cc1c[nH]c2ccccc12)Nc1ccc(Nc2cccnc2)c(-c2ccc(F)c(F)c2)c1	·	·	13	·	·
CCCNC(=O)c1nnsc1S(=O)(=O)c1ccc(Cl)cc1	-2	-2	-2	53*	70*
COc1ccc(CNC(=O)c2c(N)[nH]c(C(=O)c3ccccc3)c2-c2ccc3ccccc3c2)cc1OC	·	·	8	·	·
O=C1NC(=O)/C(=C/c2cccc([N+](=O)[O-])c2)N1	-8	-2	9	3	·
C[C@H](NC(=O)c1nc[nH]c1C(=O)N[C@@H](CCCCNC(=O)OC(C)(C)C)C(=O)OC(C)(C)C)C(=O)OC(C)(C)C	-2	10	2	73*	62*
Cc1ccc(S(=O)(=O)N(C)C)cc1NC(=O)CN1CCN(Cc2ccccc2)CC1	0	-6	-8	-2	·
O=C(c1nn2c(C(F)(F)F)cc(-c3cccs3)nc2c1Br)N1CCCc2ccccc21	0	16	4	59*	13
O=C(CSc1ccccc1)NC1CCCCN(Cc2ccc(Cl)cc2)C1=O (stereo unspecified)	·	·	1	·	·
O=C(NC1CCCC1)N1CCC(c2nc3ccc(Cl)cc3[nH]2)CC1	·	·	3	·	·
CCN(Cc1ccccc1)C(=O)c1c[nH]c2ccc(S(=O)(=O)N(C)CCC#N)cc2c1=O	-6	0	5	59*	67*
O=C1NC(Cc2ccccc2)c2nc3ccccc3c(=O)n2-c2cc3ccccc3cc21 (stereo unspecified)	·	10	11	70*	-2
Cc1cccc(C)c1NC(=S)N=Nc1c(O)n(C)c2ccc(S(=O)(=O)N3CCOCC3)cc12	-2	15	0	76*	31
O=C(Nc1ccccc1)c1cc2ccccc2c(=O)s1	-7	-3	8	15	·
CC(C(=O)Nc1ccc2c(c1)OCCO2)c1ccc([N+](=O)[O-])cc1 (stereo unspecified)	3	-2	1	25	·
COC(=O)C1CN(Cc2ccccc2)CCS(=O)(=O)N1Cc1ccc(F)cc1 (stereo unspecified)	·	·	0	·	·
O=C(NNC(=S)Nc1cccc(C(F)(F)F)c1)c1ccccc1Cl	0	1	25	1	·
O=C(Cc1ccccc1F)Nc1nnc(-c2cccnc2)s1	·	·	5	·	·
